Rows were chosen to be rich in hits. Some 2.5% of all compounds tested hit in one or more screens of this group.
p53ts 39C kill – p53ts cell cytotoxicity, nonpermissive temperature | H1299-p53A138V viability at 39C, ATP luminescence, 24 h | Potency, µM (titrated, usually from 46.1 µM), for the others: at the highest dose activity change, negative = cell killing, actives largely listed as cytotoxic | 1.5% of 130,000 active; also: % is scaled to controls: 0 for no effect and ±100 for the full control effect; nearly all actives have a fitted effect of over 55% in size
FLuc inh – inhibitors of firefly luciferase | 2.2% of 72,000 active | AID 411 | P08659 | purified firefly luciferase, luminescence, 8 min | Potency, µM (titrated, usually from 57.1 µM), inactives show at the highest dose activity change, negative = inhibition, most hits filed as inhibitors; also: % is scaled to controls: 0 for no effect and ±100 for the full control effect; nearly all actives have a fitted effect of over 40% in size
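Substrate buffer containing 10 uM ATP (pH 7.2 imidazole, Mg2+, KCl, detergent, BSA) is dispensed, compound pinned in, then luciferase/luciferin detector mix added. After 8 min at ambient temperature, light output is measured.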
Caspase-7 inhib – caspase-7 (human) inhibition, allosteric or competitive. Potency, µM (highest dose often 57.5 µM), inactives show top-dose activity change, negative = inhibition, most hits filed as inhibitors. P55210. 0.02% of 75,000 active. recombinant caspase-7, Ac-DEVD-AFC fluorescence rate; active = well fitted inhibition curve with a large enough effect in the main read-out, with a control signal flat, not every such curve was filed as active; inconclusive = small, poorly fitted or top-dose-only effect, or a change in a side signal; also: % of control where 0% means no effect
p53ts 32C kill – kills p53ts cells at the permissive temperature | H1299-p53A138V at 32C, ATP luminescence viability, 24 h | Potency, µM (highest dose often 46.1 µM), for the others: at the highest dose activity change, negative = cytotoxicity, usual class: cytotoxic | 0.93% of 130,000 active | AID 924;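 also: 0% = DMSO and -100% = full killing by reference compound; nearly all actives have a fitted effect of over 55% in size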
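ATP-content luminescence (ATPlite) read-out after 24 h compound exposure at 32C in H1299-p53A138V cells (600/well). Tested up to 46 uM. Normalized to DMSO (0%) and 100 uM tamoxifen (100% killing); Hill-fit AC50.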
Casp1 inh – blocks human caspase-1 allosterically or competitively | P29466 | Caspase-1 enzyme, Ac-WEHD-AFC fluorogenic rate | Potency, µM (series often up to 57.5 µM), for inactives: at the highest dose activity change, negative = inhibition, most hits filed as inhibitors | 0.03% of 75,000 active | AID 900;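 also: plate controls were vehicle for no effect and no substrate for full effect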
IkB sig inh – suppresses IkB signaling in ABC-DLBCL reporter cells | Potency, µM (highest dose often 57.1 µM), inactives show top-dose IkBa stabilization activation | 0.04% of 110,000 active | AID 445 | ABC-DLBCL IkBa-CBG/CBR dual luciferase ratio, 4 h; response scale: scaled: untreated 0%, proteasome inhibitor 100%; active = well fitted curve in the direction sought with a large enough effect in the signal ratio, not every such curve was filed as active; inconclusive = small, poorly fitted or top-dose-only effect, or a change in a side signal; the % refers to the signal ratio;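 also: the direction sought is a rising ratio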
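Luminescence ratio of IκBα-fused green versus native red beetle luciferase in OCI-Ly3 cells, 4 h post-doxycycline with compound; red signal alone, scaled from basal (0%) to zero light (-100%), flagged nonspecific or cytotoxic effects.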
* hit, by the source's call; ! = a repeat was not active; [ ] = another dose, or the depositor's remark. Unless noted, calls follow the shape of the dose curve; as a rule, active = well fitted curve in the direction sought with a large enough effect; inconclusive = small, poorly fitted or top-dose-only effect, or another doubt; inactive = no such curve, though single readings can be large; an effect the other way counts as inactive or inconclusive. Potency is read from the fitted curve at half-maximal effect.

Screening Cc1cn2c(=O)cc(COC(=O)c3cccc(NC(=O)c4ccc(C(C)(C)C)cc4)c3)nc2s1 returned p53ts 39C kill 3.2µM*, p53ts 32C kill 2.5µM* and IkB sig inh inconclusive.
C=CCn1c(C)cc(C(=O)CSc2nc3ccccc3o2)c1C was read as p53ts 39C kill -24%, FLuc inh 16µM*, Caspase-7 inhib -7%, p53ts 32C kill -24%, Casp1 inh -3% and IkB sig inh inconclusive.
COC(=O)c1cc(NC(=O)CC2SCCNC2=O)cc(C(=O)OC)c1 (configuration not stated) was read as p53ts 39C kill 1%, FLuc inh 1%, Caspase-7 inhib -4%, p53ts 32C kill 2%, Casp1 inh 1% and IkB sig inh 2%.
Cc1ccc(CNC(=O)Nc2cc(C(=O)NCc3ccc(C(C)C)cc3)ccc2N2CCCC2)cc1 was read as p53ts 39C kill -14%, p53ts 32C kill 9% and IkB sig inh inconclusive.
CCCn1nc(NC(=O)c2cccs2)c2cc3cc(OC)ccc3nc21 was read as p53ts 39C kill inconclusive, FLuc inh 10µM*, Caspase-7 inhib inconclusive, p53ts 32C kill inconclusive and IkB sig inh inconclusive.
`CCc1ccc(S(=O)(=O)c2nnn3c2nc(Nc2ccc(NC(C)=O)cc2)c2sccc23)cc1` gave p53ts 39C kill 13µM*, p53ts 32C kill inconclusive and IkB sig inh -2%.
For CCCCOC(=O)c1cccc(NC(=O)c2cc3ccccc3o2)c1 the results were p53ts 39C kill 10µM*, p53ts 32C kill inconclusive and IkB sig inh inconclusive.
Screening Cc1ccc(-c2cc3nc4c(c(=O)n3[nH]2)CCCC4)cc1 returned p53ts 39C kill inconclusive, FLuc inh 4µM*, Caspase-7 inhib 2%, p53ts 32C kill inconclusive, Casp1 inh -1% and IkB sig inh -1%.
`Cc1ccc2scc(N3CCC(C)CC3)c(=O)c2c1` gave p53ts 39C kill inconclusive, p53ts 32C kill inconclusive and IkB sig inh 25%.
`CCCCOC(=O)c1cc2c(cn1)[nH]c1ccccc12` gave p53ts 39C kill -13%, FLuc inh inconclusive, Caspase-7 inhib -4%, p53ts 32C kill -2%, Casp1 inh 0% and IkB sig inh inconclusive.
CCCn1c(=O)c2ccccc2n2c(SCC(=O)c3cc(C)n(CC4CCCO4)c3C)nnc12 (configuration not stated) was read as p53ts 39C kill -1%, FLuc inh 8%, Caspase-7 inhib 1%, p53ts 32C kill -1%, Casp1 inh 1% and IkB sig inh -1%.
For CCOc1ccccc1NC(=O)c1nn(C)c2c1CSc1ccccc1-2 the results were p53ts 39C kill 16µM*, p53ts 32C kill -1% and IkB sig inh -2%.
Screening CCN(Cc1ccccc1)S(=O)(=O)c1ccc(C(=O)Nc2nnc(-c3ccccc3OC)o2)cc1 returned p53ts 39C kill 13µM*, FLuc inh 1%, Caspase-7 inhib -7%, p53ts 32C kill -2%, Casp1 inh -5% and IkB sig inh -1%.
For Cc1ccc(-c2cc(-c3ccc4c(c3)OCO4)c(C#N)c(N)n2)o1 the results were p53ts 39C kill -23%, FLuc inh -10%, Caspase-7 inhib -28%, p53ts 32C kill -13%, Casp1 inh inconclusive and IkB sig inh inconclusive.
For Cc1nnc(SCCn2c(N3CCC(C)CC3)nc3c2c(=O)n(C)c(=O)n3C)s1 the results were p53ts 39C kill 14%, FLuc inh 1%, Caspase-7 inhib -2%, p53ts 32C kill 11%, Casp1 inh 0% and IkB sig inh 0%.
`CCN1CCN(c2cc(C)c3cc(NC(=O)c4ccccc4F)ccc3n2)CC1` gave p53ts 39C kill -24%, p53ts 32C kill -7% and IkB sig inh inconclusive.
For Cc1cc2cc3c(cc2nc1SCC(=O)N1CCN(C(=O)c2ccco2)CC1)OCO3 the results were p53ts 39C kill -17%, FLuc inh -2%, Caspase-7 inhib 0%, p53ts 32C kill -15%, Casp1 inh 2% and IkB sig inh 1%.
`Cc1cccc(C2C=C(c3ccc(F)cc3)Nc3nc4ccccc4n32)c1` (configuration not stated) gave p53ts 39C kill 10µM*, p53ts 32C kill 20µM* and IkB sig inh inconclusive.
O=c1c(-c2ccc(O)cc2)coc2cc(O)cc(O)c12 was read as p53ts 39C kill inconclusive, FLuc inh 0%, Caspase-7 inhib 2%, p53ts 32C kill 10µM*!, Casp1 inh -2% and IkB sig inh inconclusive.
CC(C)=CCC/C(C)=C/CO/N=C1/C[C@@H](O)[C@@H](O)[C@@H]2[C@@H]3C(=O)N(C(C)(C)C)C(=O)[C@H]3CC[C@@H]12 was read as p53ts 39C kill 9%[9.22 µM], FLuc inh 2%[11.4 µM], Caspase-7 inhib 0%[11.5 µM], p53ts 32C kill 2%[9.22 µM] and Casp1 inh -2%[11.5 µM].
For O=c1cc(-c2ccccc2)nc2cc(-c3ccc(F)cc3)[nH]n12 the results were p53ts 39C kill 10µM*, p53ts 32C kill -20% and IkB sig inh inconclusive.
Screening CC(C)Oc1ccccc1C1CC(=O)Nc2cc3c(cc21)OCO3 (configuration not stated) returned p53ts 39C kill -9%, FLuc inh 2%, Caspase-7 inhib -5%, p53ts 32C kill 3%, Casp1 inh -1% and IkB sig inh inconclusive.
`CCOC(=O)CN1CC23C=CC(O2)C(C(=O)Nc2ccc(OCC)cc2)C3C1=O` (configuration not stated) gave p53ts 39C kill 8%, FLuc inh -1%, Caspase-7 inhib -2%, p53ts 32C kill 6%, Casp1 inh 2% and IkB sig inh -2%.
For CC(=O)O[C@H]1C(=O)[C@@]2(C)[C@H]([C@H](OC(=O)c3ccccc3)[C@]3(O)C[C@H](OC(=O)[C@H](O)[C@@H](NC(=O)c4ccccc4)c4ccccc4)C(C)=C1C3(C)C)[C@]1(OC(C)=O)CO[C@@H]1C[C@@H]2O the results were p53ts 39C kill 36%, FLuc inh 16µM*, Caspase-7 inhib -1%, p53ts 32C kill 17%, Casp1 inh 3% and IkB sig inh 0%.
For O=c1cc(-c2ccccc2O)oc2c(O)c(O)ccc12 the results were p53ts 39C kill -16%, FLuc inh -22%[11.4 µM], Caspase-7 inhib -7%, p53ts 32C kill -11%, Casp1 inh -2% and IkB sig inh 4%[11.4 µM].
COc1ccc(N(CC(=O)NC2CCCCC2)C(=O)CNC(=O)c2ccco2)cc1OC was read as p53ts 39C kill 11% and p53ts 32C kill -2%.

Assay outcomes deposited in PubChem by National Center for Advancing Translational Sciences (NCATS).
